# Measurements published in ChEMBL document CHEMBL3988442, “University of Dundee, Small-Polar-MMV Screening Library” (2021).
# Molecular target: T1, Methionyl-tRNA synthetase, putative (Leishmania donovani (strain BPK282A1)) (UniProt E9BF75)
# T1 sequence (whole entry): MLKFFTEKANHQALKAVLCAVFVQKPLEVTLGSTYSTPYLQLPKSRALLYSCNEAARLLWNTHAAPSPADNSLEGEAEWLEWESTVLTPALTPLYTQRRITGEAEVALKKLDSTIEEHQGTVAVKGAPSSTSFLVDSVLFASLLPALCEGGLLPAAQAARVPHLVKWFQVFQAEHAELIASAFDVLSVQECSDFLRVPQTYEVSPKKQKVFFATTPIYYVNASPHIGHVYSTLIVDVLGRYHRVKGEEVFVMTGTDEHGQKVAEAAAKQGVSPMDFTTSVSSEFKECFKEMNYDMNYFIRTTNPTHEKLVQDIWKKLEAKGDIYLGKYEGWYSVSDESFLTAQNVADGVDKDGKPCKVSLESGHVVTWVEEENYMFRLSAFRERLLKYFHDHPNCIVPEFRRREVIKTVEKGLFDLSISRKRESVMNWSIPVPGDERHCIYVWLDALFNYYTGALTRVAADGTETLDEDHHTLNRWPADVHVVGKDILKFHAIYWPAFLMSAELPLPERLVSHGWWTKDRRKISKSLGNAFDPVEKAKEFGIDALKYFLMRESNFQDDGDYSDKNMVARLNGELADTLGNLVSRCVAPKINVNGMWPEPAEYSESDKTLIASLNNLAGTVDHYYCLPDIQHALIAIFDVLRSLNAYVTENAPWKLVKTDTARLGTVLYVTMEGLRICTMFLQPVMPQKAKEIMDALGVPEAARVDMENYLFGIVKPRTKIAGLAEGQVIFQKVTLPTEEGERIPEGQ
# Assay: Leishmania donovani Methionine tRNA synthetase (LdMetRS):v7. Dose response assay
# Assay type: functional
# Set-up: conc 80 nM, time 150 minutes
compound,measurement,setting,value
COc1ccc(OC)c(NC(=O)N2CCOc3ccc(C)cc32)c1,PXC50,MAX_EFFECT 7.777777778,< 4
NS(=O)(=O)c1cccnc1Nc1cncnc1,PXC50,MAX_EFFECT 8.518518519,< 4
CN1CCC(CNCc2cc(Cl)cc(Cl)c2)CC1,PXC50,MAX_EFFECT 8.986615679,< 2.7
CN(c1nc(NCCO)c2cnn(C)c2n1)C1CCS(=O)(=O)C1 (stereo unspecified),PXC50,MAX_EFFECT 9.248554913,< 4
Clc1cc(Cl)cc(NCCc2ccccc2)c1,PXC50,MAX_EFFECT 9.751434034,< 2.7
Cc1cc(Nc2ncccc2S(N)(=O)=O)cc(C(F)(F)F)c1,PXC50,MAX_EFFECT 10.97804391,< 4
OCCCNc1nccc(Nc2ccc(F)c(F)c2)n1,PXC50,MAX_EFFECT 15.09433962,< 4
Clc1cc(Cl)cc(CNC2COC2)c1,PXC50,MAX_EFFECT 15.10516252,< 2.7
COc1ccccc1NC(=O)Nc1cccc(N)c1,PXC50,MAX_EFFECT 17.00934579,< 4
CN1CCn2cc/c(=N\c3ccc(F)c(F)c3)nc21,PXC50,MAX_EFFECT 18.13084112,< 4
Clc1cc(Cl)cc(CNCc2ncc[nH]2)c1,PXC50,MAX_EFFECT 20.45889101,< 2.7
Cc1cnn(C)c1CNc1cc(Cl)cc(Cl)c1,PXC50,MAX_EFFECT 23.51816444,< 2.7
Cc1cc(CNCc2cc(Cl)cc(Cl)c2)no1,PXC50,MAX_EFFECT 24.66539197,< 2.7
OCCCNc1ccnc(Nc2cccc(F)c2)n1,PXC50,MAX_EFFECT 28.51637765,< 4
C[C@@H](CO)Nc1ccnc(Nc2cccc(F)c2)n1,PXC50,MAX_EFFECT 30.05780347,< 4
COc1ccccc1NC(=O)NCC1CCCCC1,PXC50,MAX_EFFECT 34.20560748,< 4
COc1ccncc1NC(=O)N1CCCc2ccccc21,PXC50,MAX_EFFECT 36.98113208,< 4
Cn1ncc2c(NCCO)nc(NCCn3cccn3)nc21,PXC50,MAX_EFFECT 36.99421965,< 4
COc1cccc(NC(=O)N2CCCc3ccccc32)c1,PXC50,MAX_EFFECT 45.28301887,< 4
OCCNc1ccnc(Cl)n1,PXC50,MAX_EFFECT 3.551401869,< 4
C[C@@H](CO)Nc1nc(Nc2ccc(F)c(F)c2)nc2c1cnn2C,PXC50,"BOTTOM 0.900407202, HILLSLOPE 1.012545194, MAX_EFFECT 78.11320755, TOP 96.15766895",4.67
Clc1cc(Cl)cc(NC2COC2)c1,PXC50,MAX_EFFECT 18.9292543,< 2.7
Clc1cc(Cl)cc(CNCc2ccc3[nH]ccc3c2)c1,PXC50,"BOTTOM 7.303470977, HILLSLOPE 1.421171765, MAX_EFFECT 85.85086042, TOP 90.87319761",4.04
CC(C)Nc1nc(NCCO)c2cnn(C)c2n1,PXC50,MAX_EFFECT 5.313092979,< 4
Nc1nc(-c2ccccc2)cn1NC(=O)Nc1ccccc1F,PXC50,MAX_EFFECT 18.14814815,< 4
CC(NCc1cc(Cl)cc(Cl)c1)C1CCCN(C(=O)OC(C)(C)C)C1 (stereo unspecified),PXC50,MAX_EFFECT 36.52007648,< 2.7
Cn1ncc2c(NC3CCC3)nc(Nc3ccc(F)c(F)c3)nc21,PXC50,"BOTTOM 4.327233824, HILLSLOPE 1.310483513, MAX_EFFECT 62.26415094, TOP 64.55009742",5.13
NS(=O)(=O)c1cccnc1Nc1ccc(F)cc1,PXC50,MAX_EFFECT 1.518026565,< 4
Clc1cc(Cl)cc(CNCc2cccnc2)c1,PXC50,MAX_EFFECT 23.51816444,< 2.7
COc1cccc(NC(=O)Nc2ccccc2OC)c1,PXC50,MAX_EFFECT 2.056074766,< 4
Cn1ncc2c(NCCO)nc(NCCS(=O)(=O)N3CCOCC3)nc21,PXC50,MAX_EFFECT 23.12138728,< 4
O=c1nc(NCCCNC2CCOc3c(Cl)cc(Cl)cc32)[nH]c2ccccc12 (stereo unspecified),PXC50,"BOTTOM 1.104460677, HILLSLOPE 1.218727258, MAX_EFFECT 102.5925926, TOP 101.9327021",6.05
NS(=O)(=O)c1cccnc1Nc1ccc(O)cc1,PXC50,MAX_EFFECT 5.185185185,< 4
CN(CCO)c1ccnc(Nc2cccc(C(F)(F)F)c2)n1,PXC50,"BOTTOM -8.924411722, HILLSLOPE 0.906080231, MAX_EFFECT 87.09055877, TOP 92.74987259",5.38
COc1ccccc1NC(=O)Nc1cc(C(=O)O)ccc1OC,PXC50,MAX_EFFECT 5.794392523,< 4
Cn1ncc2c(NCCO)nc(N3CCCCC3)nc21,PXC50,MAX_EFFECT 10.78998073,< 4
Cn1ncc2c(NCCO)nc(Nc3ccc(F)cc3)nc21,PXC50,"BOTTOM 3.895127381, HILLSLOPE 1.044427324, MAX_EFFECT 67.40740741, TOP 80.2965153",4.65
CN(CCO)c1ccnc(Nc2ccc(F)c(F)c2)n1,PXC50,"BOTTOM 0.294483603, HILLSLOPE 0.87168646, MAX_EFFECT 90.28037383, TOP 97.37088088",5.27
C[C@H](CO)Nc1nccc(Nc2ccc(F)c(F)c2)n1,PXC50,MAX_EFFECT 6.165703276,< 4
Cn1ncc2c(NCCO)nc(NCCc3ccccc3)nc21,PXC50,MAX_EFFECT 11.85185185,< 4
C[C@@H](CO)Nc1nccc(Cl)n1,PXC50,MAX_EFFECT 6.91588785,< 4
COc1cc(NC(=O)c2cccs2)c2ncccc2c1,PXC50,MAX_EFFECT 11.11111111,< 4
COc1ccccc1NC(=O)Nc1cc(C(N)=O)ccc1OC,PXC50,MAX_EFFECT 5.420560748,< 4
Cc1cccc(Nc2ncccc2S(N)(=O)=O)c1,PXC50,MAX_EFFECT 4.448742747,< 4
C[C@H](CO)Nc1ccnc(Nc2cccc(C(F)(F)F)c2)n1,PXC50,MAX_EFFECT 43.93063584,< 4
COc1ccncc1NC(=O)N1CCOc2ccccc21,PXC50,MAX_EFFECT 6.037735849,< 4
CN(CCO)c1nccc(Cl)n1,PXC50,MAX_EFFECT 5.046728972,< 4
COc1cc(NC(=O)c2cccc3cccnc23)c(OC)cc1Cl,PXC50,MAX_EFFECT 3.703703704,< 4
COc1ccccc1NC(=O)NC1CCCCC1,PXC50,MAX_EFFECT 21.47001934,< 4
COc1ccccc1CNC(=O)Nc1ccccc1OC,PXC50,MAX_EFFECT 9.158878505,< 4
OCCNc1nccc(Cl)n1,PXC50,MAX_EFFECT 0.560747664,< 4
c1ccc(-c2nc(-n3cnnc3)c3ccccc3n2)cc1,PXC50,MAX_EFFECT 0.740740741,< 4
Clc1cc(Cl)cc(CNCc2ccncc2)c1,PXC50,MAX_EFFECT 36.1376673,< 2.7
Cn1ncc2c(NC3CC3)nc(Nc3ccc(F)c(F)c3)nc21,PXC50,MAX_EFFECT 47.9245283,< 4
OCCCNc1ccnc(Nc2ccc(F)c(F)c2)n1,PXC50,"BOTTOM 8.063501062, HILLSLOPE 0.925044522, MAX_EFFECT 61.50943396, TOP 93.0681126",4.25
CC(NCc1cc(Cl)cc(Cl)c1)C1CCS(=O)(=O)CC1 (stereo unspecified),PXC50,MAX_EFFECT 19.31166348,< 2.7
FC(F)(F)CCNCc1cc(Cl)cc(Cl)c1,PXC50,MAX_EFFECT 11.28107075,< 2.7
Clc1cc(Cl)cc(NCc2ccc3[nH]ncc3c2)c1,PXC50,MAX_EFFECT 28.48948375,< 2.7
Cc1sc2nc(CCN)nc(N3CCC(N4CCCC4)CC3)c2c1C,PXC50,MAX_EFFECT 14.62140992,< 4
same,PXC50,MAX_EFFECT 16.44908616,< 4
Clc1cc(Cl)cc(CNCc2ccc3[nH]ncc3c2)c1,PXC50,"BOTTOM 1.106249154, HILLSLOPE 1.041028332, MAX_EFFECT 65.20076482, TOP 65.36183651",3.99
